# Experimental data: paper PMC11006913
# Substitutions are numbered along the chain they refer to.
# Legend:
# Experiment in all cases: PBM; 200 nM protein, PBS
# Conditions in all cases: dsDNA, one strand shown
# CRX [1] = molecular target: CRX (Homo sapiens, UniProt O43186 26-111)
# CRX [2] = molecular target: CRX (Homo sapiens, UniProt O43186 26-111, E42D)
# PITX2 = PITX2 (Homo sapiens, UniProt Q99697 72-157)
# CRX [3] = molecular target: CRX (Homo sapiens, UniProt O43186 26-111, R41L)
# NKX2-6 [4] = molecular target: T1, NKX2-6 (Homo sapiens, UniProt A6NCS4 118-204)
# T1 sequence: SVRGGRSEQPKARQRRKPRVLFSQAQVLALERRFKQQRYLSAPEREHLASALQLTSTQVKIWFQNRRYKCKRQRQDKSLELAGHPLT
# NKX2-6 [5] = molecular target: T2, NKX2-6 (Homo sapiens, UniProt A6NCS4 118-204, F151L)
# T2 sequence: T1 sequence with F34L
# MSX2 [6] = molecular target: MSX2 (Homo sapiens, UniProt P35548 130-214, R199I)
# Sequence of MSX2 (Homo sapiens, UniProt P35548 130-214, R199I) (P35548 130-214 R199I): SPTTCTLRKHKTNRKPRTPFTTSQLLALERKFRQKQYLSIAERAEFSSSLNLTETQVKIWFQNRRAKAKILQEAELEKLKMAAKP
# MSX2 [7] = molecular target: MSX2 (Homo sapiens, UniProt P35548 130-214)
# Sequence of MSX2 (Homo sapiens, UniProt P35548 130-214) (P35548 130-214): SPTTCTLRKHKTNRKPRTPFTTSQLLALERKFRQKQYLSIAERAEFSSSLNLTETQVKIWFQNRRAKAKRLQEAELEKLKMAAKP
# MSX2 [8] = molecular target: MSX2 (Homo sapiens, UniProt P35548 130-214, F161Y)
# Sequence of MSX2 (Homo sapiens, UniProt P35548 130-214, F161Y) (P35548 130-214 F161Y): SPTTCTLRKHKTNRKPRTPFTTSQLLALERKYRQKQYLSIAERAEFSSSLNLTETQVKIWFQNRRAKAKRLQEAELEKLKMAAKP
# PROP1 [9] = molecular target: PROP1 (Homo sapiens, UniProt O75360 56-141)
# Sequence of PROP1 (Homo sapiens, UniProt O75360 56-141) (O75360 56-141): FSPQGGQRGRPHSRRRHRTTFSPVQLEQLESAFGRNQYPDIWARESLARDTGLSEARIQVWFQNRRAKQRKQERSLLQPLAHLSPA
# PROP1 [10] = molecular target: PROP1 (Homo sapiens, UniProt O75360 56-141, R99H)
# Sequence of PROP1 (Homo sapiens, UniProt O75360 56-141, R99H) (O75360 56-141 R99H): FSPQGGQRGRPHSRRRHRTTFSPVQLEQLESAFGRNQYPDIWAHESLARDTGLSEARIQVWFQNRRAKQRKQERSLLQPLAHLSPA
# PROP1 [11] = molecular target: PROP1 (Homo sapiens, UniProt O75360 56-141, F88S)
# Sequence of PROP1 (Homo sapiens, UniProt O75360 56-141, F88S) (O75360 56-141 F88S): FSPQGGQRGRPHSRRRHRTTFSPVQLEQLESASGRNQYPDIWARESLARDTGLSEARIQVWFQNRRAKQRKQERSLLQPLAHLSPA
# ALX3 [12] = molecular target: ALX3 (Homo sapiens, UniProt O95076 139-225, N203Q)
# Sequence of ALX3 (Homo sapiens, UniProt O95076 139-225, N203Q) (O95076 139-225 N203Q): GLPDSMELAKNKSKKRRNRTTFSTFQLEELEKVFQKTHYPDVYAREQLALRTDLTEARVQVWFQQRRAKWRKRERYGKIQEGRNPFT
# ALX3 [13] = molecular target: ALX3 (Homo sapiens, UniProt O95076 139-225)
# Sequence of ALX3 (Homo sapiens, UniProt O95076 139-225) (O95076 139-225): as the sequence (O95076 139-225 N203Q) above, with Q65N counted along it
# ALX3 [14] = molecular target: ALX3 (Homo sapiens, UniProt O95076 139-225, L168Q)
# Sequence of ALX3 (Homo sapiens, UniProt O95076 139-225, L168Q) (O95076 139-225 L168Q): as the sequence (O95076 139-225 N203Q) above, with L30Q, Q65N counted along it
# ALX3 [15] = molecular target: ALX3 (Homo sapiens, UniProt O95076 139-225, L168V)
# Sequence of ALX3 (Homo sapiens, UniProt O95076 139-225, L168V) (O95076 139-225 L168V): as the sequence (O95076 139-225 N203Q) above, with L30V, Q65N counted along it
# ALX3 [16] = molecular target: ALX3 (Homo sapiens, UniProt O95076 139-225, N203S)
# Sequence of ALX3 (Homo sapiens, UniProt O95076 139-225, N203S) (O95076 139-225 N203S): as the sequence (O95076 139-225 N203Q) above, with Q65S counted along it
# ALX1 [17] = molecular target: ALX1 (Homo sapiens, UniProt Q15699 118-204, L144V)
# Sequence of ALX1 (Homo sapiens, UniProt Q15699 118-204, L144V) (Q15699 118-204 L144V): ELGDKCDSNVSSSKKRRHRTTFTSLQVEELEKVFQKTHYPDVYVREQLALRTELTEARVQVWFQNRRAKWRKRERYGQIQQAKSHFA
# ALX1 [18] = molecular target: ALX1 (Homo sapiens, UniProt Q15699 118-204, L144R)
# Sequence of ALX1 (Homo sapiens, UniProt Q15699 118-204, L144R) (Q15699 118-204 L144R): as the sequence (Q15699 118-204 L144V) above, with V27R counted along it
# ALX1 [19] = molecular target: ALX1 (Homo sapiens, UniProt Q15699 118-204)
# Sequence of ALX1 (Homo sapiens, UniProt Q15699 118-204) (Q15699 118-204): as the sequence (Q15699 118-204 L144V) above, with V27L counted along it
# Sequence of CRX (Homo sapiens, UniProt O43186 26-111, E42D) (O43186 26-111 E42D): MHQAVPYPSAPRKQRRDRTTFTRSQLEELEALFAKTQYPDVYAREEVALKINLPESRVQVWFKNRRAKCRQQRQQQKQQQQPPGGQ
# Sequence of CRX (Homo sapiens, UniProt O43186 26-111, R41L) (O43186 26-111 R41L): as the sequence (O43186 26-111 E42D) above, with R16L, D17E counted along it
# Sequence of CRX (Homo sapiens, UniProt O43186 26-111) (O43186 26-111): as the sequence (O43186 26-111 E42D) above, with D17E counted along it
sequence,measurement,setting,value
ATAATCCC,binding signal,CRX [1],"13.5 upbm affinity estimate (log intensity, higher = more binding, comparable within an allelic series)"
same,binding signal,CRX [2],"13.7 upbm affinity estimate (log intensity, higher = more binding, comparable within an allelic series)"
same,binding signal,PITX2,"13.2 upbm affinity estimate (log intensity, higher = more binding, comparable within an allelic series)"
same,binding signal,CRX [3],"13.7 upbm affinity estimate (log intensity, higher = more binding, comparable within an allelic series)"
TAATCCCA,binding signal,CRX [1],"13.4 upbm affinity estimate (log intensity, higher = more binding, comparable within an allelic series)"
same,binding signal,CRX [2],"13.4 upbm affinity estimate (log intensity, higher = more binding, comparable within an allelic series)"
same,binding signal,PITX2,"13.4 upbm affinity estimate (log intensity, higher = more binding, comparable within an allelic series)"
same,binding signal,CRX [3],"13.3 upbm affinity estimate (log intensity, higher = more binding, comparable within an allelic series)"
GGATTAAC,binding signal,CRX [1],"13.6 upbm affinity estimate (log intensity, higher = more binding, comparable within an allelic series)"
same,binding signal,CRX [2],"13.6 upbm affinity estimate (log intensity, higher = more binding, comparable within an allelic series)"
same,binding signal,PITX2,"13.3 upbm affinity estimate (log intensity, higher = more binding, comparable within an allelic series)"
same,binding signal,CRX [3],"13.5 upbm affinity estimate (log intensity, higher = more binding, comparable within an allelic series)"
CGTCTGTC,binding signal,CRX [1],"8.37 upbm affinity estimate (log intensity, higher = more binding, comparable within an allelic series)"
same,binding signal,CRX [2],"8.33 upbm affinity estimate (log intensity, higher = more binding, comparable within an allelic series)"
same,binding signal,NKX2-6 [4],"9.53 upbm affinity estimate (log intensity, higher = more binding, comparable within an allelic series)"
same,binding signal,NKX2-6 [5],"9.5 upbm affinity estimate (log intensity, higher = more binding, comparable within an allelic series)"
same,binding signal,CRX [3],"8.42 upbm affinity estimate (log intensity, higher = more binding, comparable within an allelic series)"
TAATCCTA,binding signal,CRX [1],"13.4 upbm affinity estimate (log intensity, higher = more binding, comparable within an allelic series)"
same,binding signal,CRX [2],"13.4 upbm affinity estimate (log intensity, higher = more binding, comparable within an allelic series)"
same,binding signal,PITX2,"13.2 upbm affinity estimate (log intensity, higher = more binding, comparable within an allelic series)"
same,binding signal,CRX [3],"13.3 upbm affinity estimate (log intensity, higher = more binding, comparable within an allelic series)"
CGGGGTGC,binding signal,CRX [1],"8.16 upbm affinity estimate (log intensity, higher = more binding, comparable within an allelic series)"
same,binding signal,CRX [2],"8.25 upbm affinity estimate (log intensity, higher = more binding, comparable within an allelic series)"
same,binding signal,MSX2 [6],"9.55 upbm affinity estimate (log intensity, higher = more binding, comparable within an allelic series)"
same,binding signal,MSX2 [7],"9.66 upbm affinity estimate (log intensity, higher = more binding, comparable within an allelic series)"
same,binding signal,MSX2 [8],"9.67 upbm affinity estimate (log intensity, higher = more binding, comparable within an allelic series)"
same,binding signal,CRX [3],"8.31 upbm affinity estimate (log intensity, higher = more binding, comparable within an allelic series)"
CATAATCC,binding signal,CRX [1],"13.4 upbm affinity estimate (log intensity, higher = more binding, comparable within an allelic series)"
same,binding signal,CRX [2],"13.4 upbm affinity estimate (log intensity, higher = more binding, comparable within an allelic series)"
same,binding signal,PITX2,"13.1 upbm affinity estimate (log intensity, higher = more binding, comparable within an allelic series)"
same,binding signal,PROP1 [9],"8.29 upbm affinity estimate (log intensity, higher = more binding, comparable within an allelic series)"
same,binding signal,PROP1 [10],"7.92 upbm affinity estimate (log intensity, higher = more binding, comparable within an allelic series)"
same,binding signal,PROP1 [11],"7.15 upbm affinity estimate (log intensity, higher = more binding, comparable within an allelic series)"
same,binding signal,CRX [3],"13.4 upbm affinity estimate (log intensity, higher = more binding, comparable within an allelic series)"
CTCCGCGC,binding signal,CRX [1],"8.47 upbm affinity estimate (log intensity, higher = more binding, comparable within an allelic series)"
same,binding signal,CRX [2],"8.47 upbm affinity estimate (log intensity, higher = more binding, comparable within an allelic series)"
same,binding signal,ALX3 [12],"7.75 upbm affinity estimate (log intensity, higher = more binding, comparable within an allelic series)"
same,binding signal,ALX3 [13],"7.82 upbm affinity estimate (log intensity, higher = more binding, comparable within an allelic series)"
same,binding signal,ALX3 [14],"7.71 upbm affinity estimate (log intensity, higher = more binding, comparable within an allelic series)"
same,binding signal,ALX3 [15],"7.69 upbm affinity estimate (log intensity, higher = more binding, comparable within an allelic series)"
same,binding signal,CRX [3],"8.43 upbm affinity estimate (log intensity, higher = more binding, comparable within an allelic series)"
same,binding signal,ALX3 [16],"7.76 upbm affinity estimate (log intensity, higher = more binding, comparable within an allelic series)"
GCAAGGAC,binding signal,CRX [1],"8.57 upbm affinity estimate (log intensity, higher = more binding, comparable within an allelic series)"
same,binding signal,CRX [2],"8.32 upbm affinity estimate (log intensity, higher = more binding, comparable within an allelic series)"
same,binding signal,ALX1 [17],"6.53 upbm affinity estimate (log intensity, higher = more binding, comparable within an allelic series)"
same,binding signal,ALX1 [18],"6.6 upbm affinity estimate (log intensity, higher = more binding, comparable within an allelic series)"
same,binding signal,CRX [3],"8.3 upbm affinity estimate (log intensity, higher = more binding, comparable within an allelic series)"
same,binding signal,ALX1 [19],"6.36 upbm affinity estimate (log intensity, higher = more binding, comparable within an allelic series)"
AGTTTATC,binding signal,CRX [1],"10.5 upbm affinity estimate (log intensity, higher = more binding, comparable within an allelic series)"
same,binding signal,CRX [2],"10.3 upbm affinity estimate (log intensity, higher = more binding, comparable within an allelic series)"
same,binding signal,ALX1 [17],"7.91 upbm affinity estimate (log intensity, higher = more binding, comparable within an allelic series)"
same,binding signal,ALX1 [18],"8.01 upbm affinity estimate (log intensity, higher = more binding, comparable within an allelic series)"
same,binding signal,CRX [3],"10.2 upbm affinity estimate (log intensity, higher = more binding, comparable within an allelic series)"
same,binding signal,ALX1 [19],"8.04 upbm affinity estimate (log intensity, higher = more binding, comparable within an allelic series)"
AGTAATCC,binding signal,CRX [1],"13.2 upbm affinity estimate (log intensity, higher = more binding, comparable within an allelic series)"
same,binding signal,CRX [2],"13.1 upbm affinity estimate (log intensity, higher = more binding, comparable within an allelic series)"
same,binding signal,PITX2,"13.1 upbm affinity estimate (log intensity, higher = more binding, comparable within an allelic series)"
same,binding signal,CRX [3],"13 upbm affinity estimate (log intensity, higher = more binding, comparable within an allelic series)"
GGAGATTA,binding signal,CRX [1],"13.2 upbm affinity estimate (log intensity, higher = more binding, comparable within an allelic series)"
same,binding signal,CRX [2],"13.2 upbm affinity estimate (log intensity, higher = more binding, comparable within an allelic series)"
same,binding signal,PITX2,"12.9 upbm affinity estimate (log intensity, higher = more binding, comparable within an allelic series)"
same,binding signal,CRX [3],"13.1 upbm affinity estimate (log intensity, higher = more binding, comparable within an allelic series)"
GCGCACGC,binding signal,CRX [1],"8.22 upbm affinity estimate (log intensity, higher = more binding, comparable within an allelic series)"
same,binding signal,CRX [2],"8.37 upbm affinity estimate (log intensity, higher = more binding, comparable within an allelic series)"
same,binding signal,PITX2,"7.91 upbm affinity estimate (log intensity, higher = more binding, comparable within an allelic series)"
same,binding signal,CRX [3],"8.29 upbm affinity estimate (log intensity, higher = more binding, comparable within an allelic series)"
AGATTAAG,binding signal,CRX [1],"13.1 upbm affinity estimate (log intensity, higher = more binding, comparable within an allelic series)"
same,binding signal,CRX [2],"13 upbm affinity estimate (log intensity, higher = more binding, comparable within an allelic series)"
same,binding signal,PITX2,"12.6 upbm affinity estimate (log intensity, higher = more binding, comparable within an allelic series)"
same,binding signal,CRX [3],"12.6 upbm affinity estimate (log intensity, higher = more binding, comparable within an allelic series)"
